Drawing on the supplement of paper PMC9262897, “Low-cost anti-mycobacterial drug discovery using engineered E. coli” (Nature Communications, 2022), this text covers growth for 20 molecules.

Counter-ions that a name gives are not always drawn. ± gives the standard deviation of the averaged measurements.

One assay concerns E. coli TESEC Mtb DapB. The assay is described as follows: growth (OD600 after 10 h); higher = more growth (less inhibition). To be noted: arabinose induction (level): High; compound 0.1 mM; raw OD600 reference: median of DMSO wells […], cell-free background 0.041. How it is done: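 TESEC E. coli strains in which the native enzyme is deleted and replaced by arabinose-inducible Mtb Asd, DapB, CysH or TrpD, each grown in its selective medium. Strains were screened against the Prestwick library at 0.1 mM and 1% DMSO in 384-well format at low and high arabinose induction. Growth is read as OD600 after 10 h in triplicate.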
Turning to `C[C@@]12N[C@@H](Cc3ccccc31)c1ccccc12` [(-)-MK 801 hydrogen maleate], the growth is 0.213 ± 0.036.

In turn, `C=C1CC[C@@]2(O)[C@H]3Cc4ccc(O)c5c4[C@@]2(CCN3CC2CC2)[C@H]1O5` [Nalmefene hydrochloride] gave a growth of 0.194 ± 0.028.

In turn, `C=C(C)[C@@H]1[C@H]2OC(=O)[C@@H]1[C@]1(O)C[C@H]3O[C@]34C(=O)O[C@H]2[C@]14C` [Picrotoxinin] returned a growth of 0.197 ± 0.0075.

In the case of `NC(=O)OCCCc1ccccc1` [Phenprobamate], the growth amounted to 0.197 ± 0.023.

In turn, `CCC1(c2cccc(O)c2)CCCCN(C)C1` (stereo not given) [Meptazinol hydrochloride] had a growth of 0.215 ± 0.026.

As to `C[N+]1(C)CCOC(O)(c2ccc(-c3ccc(C4(O)C[N+](C)(C)CCO4)cc3)cc2)C1` (stereo not given) [Hemicholinium bromide], the growth was 0.21 ± 0.012.

Consider `C[N+]1(C)CCCC(OC(=O)C(O)(c2ccccc2)c2ccccc2)C1` (stereo not given) [Mepenzolate bromide], for which the growth came out at 0.188 ± 0.0063.

For the molecule `Oc1cc(Cl)ccc1Oc1ccc(Cl)cc1Cl` [Triclosan], the growth amounted to 0.0466 ± 0.0004.

`COc1ccc(C(CN(C)C)C2(O)CCCCC2)cc1` (stereo not given) [Venlafaxine] returned a growth of 0.207 ± 0.0032.

As to `C[CH2][Hg][S]c1ccccc1C(=O)[O-].[Na+]` [Thimerosal], the growth stood at 0.207 ± 0.019.

`C[C@]12N[C@H](Cc3ccccc31)c1ccccc12` [Dizocilpine maleate] registered a growth of 0.179 ± 0.019.

With `CC(Cc1ccccc1)NCCC(c1ccccc1)c1ccccc1` (stereo not given) [Prenylamine lactate], the growth is 0.0466 ± 0.00036.

Turning to `CNCC(O)c1ccc(O)cc1` (racemic) [(+,-)-Synephrine], the growth came to 0.227 ± 0.021.

`CO[C@]12C[C@@H](COC(=O)c3cncc(Br)c3)CN(C)[C@@H]1Cc1cn(C)c3cccc2c13` [Nicergoline] showed a growth of 0.227 ± 0.014.

Regarding `O=P1(NCCCl)OCCCN1CCCl` (stereo not given) [Ifosfamide], the growth stood at 0.204 ± 0.0083.

In turn, `Clc1ccc(C(OCCN2CCCCC2)c2ccccc2)cc1` (stereo not given) [Cloperastine hydrochloride] had a growth of 0.146 ± 0.012.

Molecule `C[C@]12CCC(=O)C=C1C=C[C@@H]1[C@@H]2CC[C@@]2(C)[C@H]1CC[C@@]2(O)CCC(=O)O` [Canrenoic acid potassium salt] had a growth of 0.196 ± 0.012.

As for `CC1C=CC=CCCC=CC=CC=CC=CC(OC2OC(C)C(O)C(N)C2O)CC2OC(O)(CC(O)C(O)CCC(O)CC(O)CC(O)CC(=O)OC(C)C(C)C1O)CC(O)C2C(=O)O` (stereo not given) [Nystatine], the growth turned out to be 0.295 ± 0.013.

As for `CCN[C@@H](C)Cc1cccc(C(F)(F)F)c1` [Dexfenfluramine hydrochloride], the growth was determined as 0.189 ± 0.0055.

In turn, `C[N+](C)(C)CCCCCCCCCC[N+](C)(C)C` [Decamethonium bromide] showed a growth of 0.234 ± 0.021.

The assay is the same for the next values; noted with them: arabinose induction (level): Low; compound 0.1 mM; raw OD600 reference: median of DMSO wells 0.227, cell-free background 0.041.
In turn, `C[C@@]12N[C@@H](Cc3ccccc31)c1ccccc12` [(-)-MK 801 hydrogen maleate] showed a growth of 0.221 ± 0.018.

For the molecule `C=C1CC[C@@]2(O)[C@H]3Cc4ccc(O)c5c4[C@@]2(CCN3CC2CC2)[C@H]1O5` [Nalmefene hydrochloride], the growth amounted to 0.226 ± 0.027.

The molecule `C=C(C)[C@@H]1[C@H]2OC(=O)[C@@H]1[C@]1(O)C[C@H]3O[C@]34C(=O)O[C@H]2[C@]14C` [Picrotoxinin] showed a growth of 0.216 ± 0.0066.

Turning to `NC(=O)OCCCc1ccccc1` [Phenprobamate], the growth was determined as 0.215 ± 0.024.

Take `CCC1(c2cccc(O)c2)CCCCN(C)C1` (stereo not given) [Meptazinol hydrochloride]: the growth amounted to 0.217 ± 0.024.

Consider `C[N+]1(C)CCOC(O)(c2ccc(-c3ccc(C4(O)C[N+](C)(C)CCO4)cc3)cc2)C1` (stereo not given) [Hemicholinium bromide], for which the growth was 0.217 ± 0.021.

On to `C[N+]1(C)CCCC(OC(=O)C(O)(c2ccccc2)c2ccccc2)C1` (stereo not given) [Mepenzolate bromide], for which the growth stood at 0.226 ± 0.009.

In the case of `Oc1cc(Cl)ccc1Oc1ccc(Cl)cc1Cl` [Triclosan], the growth is 0.0475 ± 0.0016.

In turn, `COc1ccc(C(CN(C)C)C2(O)CCCCC2)cc1` (stereo not given) [Venlafaxine] gave a growth of 0.22 ± 0.016.

Consider `C[CH2][Hg][S]c1ccccc1C(=O)[O-].[Na+]` [Thimerosal], for which the growth is 0.214 ± 0.014.

As for `C[C@]12N[C@H](Cc3ccccc31)c1ccccc12` [Dizocilpine maleate], the growth is 0.18 ± 0.012.

`CC(Cc1ccccc1)NCCC(c1ccccc1)c1ccccc1` (stereo not given) [Prenylamine lactate] yielded a growth of 0.04663 ± 0.00038.

The molecule `CNCC(O)c1ccc(O)cc1` (racemic) [(+,-)-Synephrine] gave a growth of 0.232 ± 0.042.

The molecule `CO[C@]12C[C@@H](COC(=O)c3cncc(Br)c3)CN(C)[C@@H]1Cc1cn(C)c3cccc2c13` [Nicergoline] displayed a growth of 0.277 ± 0.028.

The molecule `O=P1(NCCCl)OCCCN1CCCl` (stereo not given) [Ifosfamide] came in with a growth of 0.222 ± 0.026.

`Clc1ccc(C(OCCN2CCCCC2)c2ccccc2)cc1` (stereo not given) [Cloperastine hydrochloride] came in with a growth of 0.163 ± 0.0059.

Molecule `C[C@]12CCC(=O)C=C1C=C[C@@H]1[C@@H]2CC[C@@]2(C)[C@H]1CC[C@@]2(O)CCC(=O)O` [Canrenoic acid potassium salt] yielded a growth of 0.211 ± 0.031.

In turn, `CC1C=CC=CCCC=CC=CC=CC=CC(OC2OC(C)C(O)C(N)C2O)CC2OC(O)(CC(O)C(O)CCC(O)CC(O)CC(O)CC(=O)OC(C)C(C)C1O)CC(O)C2C(=O)O` (stereo not given) [Nystatine] showed a growth of 0.269 ± 0.051.

For `CCN[C@@H](C)Cc1cccc(C(F)(F)F)c1` [Dexfenfluramine hydrochloride], the growth turned out to be 0.246 ± 0.0058.

For the molecule `C[N+](C)(C)CCCCCCCCCC[N+](C)(C)C` [Decamethonium bromide], the growth is 0.242 ± 0.0099.
